Laboratory results taken from the supplement of paper PMC10849652.
Of roughly 7,900 targets only a part is listed; those with a hit were picked by preference. About 0.6% of all pairs of compound and target were hits.

What was measured:
Test in all cases: log2 fold change, soluble protein after heating vs DMSO (PISA); higher = thermal stabilisation; K562 cells, 10 uM, 30 min; active = over 0.2 and 3.5 SD of the protein, either way, in both replicates (recomputed)
[1] = compound: CC1=C(C=C(C=C1)NC(=O)C2=CC(=CC=C2)C(C)(C)C#N)NC3=CC4=C(C=C3)N=CN(C4=O)C
Method in brief: (§1)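 For each measurement, 10 μM compound was applied for 30 min to K562 cells at 2×10^6 cells/mL. Aliquots were heated for 3 min across 48°C-58°C, pooled, and extracted in PBS with 0.5% NP-40 at 4°C; the supernatant after 21,000xg for 90 min was soluble protein. This was quantified by TMTpro 16plex LC-MS/MS with channel sums equalised, and thermal stability was reported relative to control samples from duplicates, on a log2 fold-change scale.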

[2] = compound: CC1=C(C=C(C=C1)NC(=O)C2=CC(=CC=C2)N(C)C)NC(=O)C3=CC=C(C=C3)O
Method in brief: as §1

[3] = compound: CC1=CC=C(C=C1)SC2=C3C=C(SC3=CN=C2)C(=O)N
Method in brief: as §1

[4] = compound: CC1=NC(=CC=C1)C2=C(N=C(N2)C(C)(C)C)C3=CC4=NC=CN=C4C=C3
Method in brief: as §1

Nexturastat A = compound: CCCCN(Cc1ccc(C(=O)NO)cc1)C(=O)Nc1ccccc1 [Nexturastat A]
Method in brief: as §1

vemurafenib = compound: CCCS(=O)(=O)Nc1ccc(F)c(C(=O)c2c[nH]c3ncc(-c4ccc(Cl)cc4)cc23)c1F [vemurafenib]
Method in brief: as §1

[5] = compound: CCCS(=O)(=O)Nc1ccc(F)c(C(=O)c2c[nH]c3ncc(Cl)cc23)c1F
Method in brief: as §1

[6] = compound: CCCc1cc(C)[nH]c(=O)c1CNC(=O)c1cc(-c2ccnc(N3CCN(C)CC3)c2)cc2c1cnn2C(C)C
Method in brief: as §1

givinostat = compound: CCN(CC)Cc1ccc2cc(COC(=O)Nc3ccc(C(=O)NO)cc3)ccc2c1 [givinostat]
Method in brief: as §1

barasertib = compound: CCN(CCCOc1ccc2c(Nc3cc(CC(=O)Nc4cccc(F)c4)[nH]n3)ncnc2c1)CCOP(=O)(O)O [barasertib]
Method in brief: as §1

Measured: log2 fold change

TGFBRAP1 (UniProt Q8WUH2)
Sequence of UniProt Q8WUH2 (Q8WUH2 whole entry, looked up): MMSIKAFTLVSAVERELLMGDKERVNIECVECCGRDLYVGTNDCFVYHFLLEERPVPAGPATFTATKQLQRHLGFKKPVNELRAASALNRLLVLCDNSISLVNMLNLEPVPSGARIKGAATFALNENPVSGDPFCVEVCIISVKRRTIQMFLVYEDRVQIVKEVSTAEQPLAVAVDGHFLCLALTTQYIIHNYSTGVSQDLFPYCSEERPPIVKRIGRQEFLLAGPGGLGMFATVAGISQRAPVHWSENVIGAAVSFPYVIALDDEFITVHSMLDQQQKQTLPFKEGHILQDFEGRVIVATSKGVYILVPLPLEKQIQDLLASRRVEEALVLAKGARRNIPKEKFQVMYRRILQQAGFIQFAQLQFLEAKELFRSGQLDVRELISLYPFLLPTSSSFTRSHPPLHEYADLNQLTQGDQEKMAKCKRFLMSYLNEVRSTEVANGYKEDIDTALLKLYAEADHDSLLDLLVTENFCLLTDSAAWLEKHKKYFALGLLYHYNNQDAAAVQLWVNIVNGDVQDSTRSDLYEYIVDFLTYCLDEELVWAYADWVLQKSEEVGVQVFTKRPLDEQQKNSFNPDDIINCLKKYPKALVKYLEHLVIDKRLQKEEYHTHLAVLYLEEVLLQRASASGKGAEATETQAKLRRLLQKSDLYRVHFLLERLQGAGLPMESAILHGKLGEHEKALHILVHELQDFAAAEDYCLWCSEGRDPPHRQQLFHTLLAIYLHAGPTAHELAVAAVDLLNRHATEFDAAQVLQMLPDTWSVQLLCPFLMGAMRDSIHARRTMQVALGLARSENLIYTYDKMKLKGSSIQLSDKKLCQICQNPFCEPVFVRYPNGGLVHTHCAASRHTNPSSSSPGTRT
inactive: [1] -0.058 | [2] -0.001 | [3] 0.138 | [4] 0.061 | Nexturastat A 0.107 | vemurafenib -0.055 | [5] -0.003 | [6] 0.038 | givinostat 0.092 | barasertib 0.01

SRSF9 (UniProt Q13242)
Sequence of UniProt Q13242 (Q13242 whole entry, looked up): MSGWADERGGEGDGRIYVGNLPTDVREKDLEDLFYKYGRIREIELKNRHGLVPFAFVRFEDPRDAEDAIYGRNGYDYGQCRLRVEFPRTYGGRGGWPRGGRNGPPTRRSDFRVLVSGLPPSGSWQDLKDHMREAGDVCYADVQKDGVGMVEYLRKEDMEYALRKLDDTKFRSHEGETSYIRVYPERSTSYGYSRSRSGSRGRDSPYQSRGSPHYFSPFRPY
inactive: [1] -0.044 | [2] 0.015 | [3] -0.083 | [4] -0.082 | Nexturastat A 0.37 | vemurafenib -0.116 | [5] 0.076 | [6] 0.075 | givinostat 0.151 | barasertib -0.082

SSB (UniProt P05455)
Sequence of UniProt P05455 (P05455 whole entry, looked up): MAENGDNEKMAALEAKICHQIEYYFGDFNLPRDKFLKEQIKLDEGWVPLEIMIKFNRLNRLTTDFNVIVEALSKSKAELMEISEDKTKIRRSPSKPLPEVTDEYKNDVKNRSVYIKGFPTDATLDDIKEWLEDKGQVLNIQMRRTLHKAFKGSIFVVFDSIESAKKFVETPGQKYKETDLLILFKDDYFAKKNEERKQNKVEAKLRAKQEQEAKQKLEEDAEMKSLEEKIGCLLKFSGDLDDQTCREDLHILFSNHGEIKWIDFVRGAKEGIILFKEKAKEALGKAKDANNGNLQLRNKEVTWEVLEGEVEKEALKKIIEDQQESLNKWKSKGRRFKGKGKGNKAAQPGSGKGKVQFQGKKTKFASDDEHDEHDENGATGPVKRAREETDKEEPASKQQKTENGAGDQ
inactive: [1] -0.02 | [2] 0.024 | [3] -0.026 | [4] 0.024 | Nexturastat A 0.019 | vemurafenib -0.003 | [5] 0.003 | [6] 0.036 | givinostat -0.175 | barasertib 0.074

SMAP (UniProt O00193)
inactive: [1] -0.018 | [2] -0.002 | [3] -0.03 | [4] 0.062 | Nexturastat A -0.059 | vemurafenib -0.006 | [5] 0.001 | [6] -0.107 | givinostat -0.02 | barasertib 0.008

TEX264 (UniProt Q9Y6I9)
Sequence of UniProt Q9Y6I9 (Q9Y6I9 whole entry, looked up): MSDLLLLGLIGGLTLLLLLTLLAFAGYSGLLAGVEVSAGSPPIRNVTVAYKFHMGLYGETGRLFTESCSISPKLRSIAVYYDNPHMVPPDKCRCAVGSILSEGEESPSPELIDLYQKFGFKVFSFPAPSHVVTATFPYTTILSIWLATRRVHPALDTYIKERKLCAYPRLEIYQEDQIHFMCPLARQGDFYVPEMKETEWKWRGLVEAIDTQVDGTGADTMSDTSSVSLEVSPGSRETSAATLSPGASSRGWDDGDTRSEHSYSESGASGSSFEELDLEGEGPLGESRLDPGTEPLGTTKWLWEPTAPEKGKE
inactive: [1] 0.053 | [2] -0.016 | [3] -0.008 | [4] 0.013 | Nexturastat A 0.023 | vemurafenib -0.002 | [5] -0.049 | [6] 0.014 | givinostat 0.317 | barasertib 0.032

TCERG1 (UniProt O14776)
inactive: [1] 0.061 | [2] -0.147 | [3] 0.08 | [4] 0.077 | Nexturastat A -0.144 | vemurafenib 0.118 | [5] 0.135 | [6] -0.006 | givinostat 0.146 | barasertib 0.107

TBC1D15 isoform 3 (UniProt Q8TC07)
Sequence of UniProt Q8TC07 (Q8TC07 whole entry, looked up): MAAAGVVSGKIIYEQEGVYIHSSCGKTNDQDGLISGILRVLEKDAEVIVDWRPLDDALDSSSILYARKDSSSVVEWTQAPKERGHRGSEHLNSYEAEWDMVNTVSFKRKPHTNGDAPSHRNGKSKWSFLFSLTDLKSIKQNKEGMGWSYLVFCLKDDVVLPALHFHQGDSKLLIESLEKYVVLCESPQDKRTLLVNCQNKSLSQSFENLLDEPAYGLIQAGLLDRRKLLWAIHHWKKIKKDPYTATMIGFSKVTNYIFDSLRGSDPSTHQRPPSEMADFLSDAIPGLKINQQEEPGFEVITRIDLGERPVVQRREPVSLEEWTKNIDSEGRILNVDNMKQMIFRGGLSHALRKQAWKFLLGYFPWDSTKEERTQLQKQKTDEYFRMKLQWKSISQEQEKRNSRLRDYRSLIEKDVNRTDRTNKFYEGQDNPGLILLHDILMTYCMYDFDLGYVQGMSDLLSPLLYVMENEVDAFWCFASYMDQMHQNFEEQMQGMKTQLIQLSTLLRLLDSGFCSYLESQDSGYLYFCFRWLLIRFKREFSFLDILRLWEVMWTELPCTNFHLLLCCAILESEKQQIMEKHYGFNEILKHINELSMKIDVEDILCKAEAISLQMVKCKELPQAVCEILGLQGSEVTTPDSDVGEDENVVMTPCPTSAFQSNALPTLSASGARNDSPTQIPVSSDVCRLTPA
inactive: [1] 0.076 | [2] -0.028 | [3] -0.003 | [4] -0.019 | Nexturastat A 0.002 | vemurafenib 0.049 | [5] 0.12 | [6] -0.015 | givinostat 0.046 | barasertib 0.068

SLC7A6 (UniProt Q92536)
inactive: [1] 0.021 | [2] 0.027 | [3] 0.023 | [4] 0.017 | Nexturastat A 0.05 | vemurafenib 0.03 | [5] -0.046 | [6] -0.005 | givinostat 0.012 | barasertib 0.036

STXBP2 isoform 3 (UniProt Q15833)
inactive: [1] 0 | [2] -0.042 | [3] 0.036 | [4] -0.017 | Nexturastat A 0.128 | vemurafenib 0.155 | [5] 0.032 | [6] 0.063 | givinostat 0.125 | barasertib 0.068

SNX1 (UniProt Q13596)
inactive: [1] -0.014 | [2] -0.001 | [3] -0.001 | [4] 0.042 | Nexturastat A -0.025 | vemurafenib 0.002 | [5] 0.083 | [6] -0.014 | givinostat 0.054 | barasertib 0.037

TIMM44 (UniProt O43615)
inactive: [1] 0.048 | [2] -0.028 | [3] 0.091 | [4] 0.074 | Nexturastat A -0.052 | vemurafenib -0.002 | [5] 0.12 | [6] -0.096 | givinostat -0.013 | barasertib 0.055

SRSF11 (UniProt Q05519)
inactive: [1] -0.029 | [2] -0.058 | [3] 0.009 | [4] 0.032 | Nexturastat A -0.022 | vemurafenib 0.007 | [5] 0.087 | [6] 0.053 | givinostat 0.059 | barasertib 0.023

SSR4 (UniProt P51571)
inactive: [1] -0.004 | [2] 0.012 | [3] 0.064 | [4] 0.039 | Nexturastat A -0.046 | vemurafenib -0.014 | [5] 0.081 | [6] -0.035 | givinostat 0.03 | barasertib -0.052

TBC1D10B (UniProt Q4KMP7)
inactive: [1] -0.019 | [2] 0.015 | [3] 0.025 | [4] 0 | Nexturastat A -0.051 | vemurafenib 0.004 | [5] 0.048 | [6] 0.014 | givinostat 0.018 | barasertib 0.01

SMARCA5 (UniProt O60264)
inactive: [1] 0.042 | [2] -0.041 | [3] 0.038 | [4] 0.014 | Nexturastat A 0.107 | vemurafenib 0.085 | [5] 0.129 | [6] 0.032 | givinostat 0.149 | barasertib 0.109

SP100 isoform 4 (UniProt P23497)
inactive: [1] 0.02 | [2] -0.004 | [3] 0.072 | [4] -0.008 | Nexturastat A -0.119 | vemurafenib -0.019 | [5] 0.159 | [6] 0 | givinostat -0.005 | barasertib 0.003

SNX3 (UniProt O60493)
Sequence of UniProt O60493 (O60493 whole entry, looked up): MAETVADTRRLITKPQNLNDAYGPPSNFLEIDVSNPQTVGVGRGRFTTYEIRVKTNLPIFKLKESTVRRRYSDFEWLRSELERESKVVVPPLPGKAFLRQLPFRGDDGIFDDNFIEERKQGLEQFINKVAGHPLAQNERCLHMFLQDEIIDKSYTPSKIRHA
inactive: [1] -0.013 | [2] -0.064 | [3] 0.073 | [4] -0.004 | Nexturastat A 0.037 | vemurafenib 0.046 | [5] 0.122 | [6] 0.02 | givinostat 0.09 | barasertib 0.045

SMAD9 (UniProt O15198)
Sequence of UniProt O15198 (O15198 whole entry, looked up): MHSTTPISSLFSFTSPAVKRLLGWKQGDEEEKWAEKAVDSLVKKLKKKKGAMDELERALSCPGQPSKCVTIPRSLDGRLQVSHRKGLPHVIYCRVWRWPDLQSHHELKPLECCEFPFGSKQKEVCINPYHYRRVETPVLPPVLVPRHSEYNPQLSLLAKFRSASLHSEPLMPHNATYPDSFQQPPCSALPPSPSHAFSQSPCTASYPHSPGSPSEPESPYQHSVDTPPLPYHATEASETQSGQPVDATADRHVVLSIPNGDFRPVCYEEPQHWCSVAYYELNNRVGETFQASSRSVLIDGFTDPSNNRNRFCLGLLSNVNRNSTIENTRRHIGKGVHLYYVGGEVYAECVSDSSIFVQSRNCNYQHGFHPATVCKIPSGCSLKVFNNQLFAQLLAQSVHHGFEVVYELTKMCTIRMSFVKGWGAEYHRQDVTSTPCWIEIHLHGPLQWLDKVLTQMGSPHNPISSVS
inactive: [1] -0.012 | [2] 0.029 | [3] 0.005 | [4] 0.028 | Nexturastat A 0.04 | vemurafenib 0.122 | [5] 0.104 | [6] -0.032 | givinostat 0.108 | barasertib 0.054

SPCS2 (UniProt Q15005)
inactive: [1] 0.011 | [2] 0.004 | [3] 0 | [4] 0.3 | Nexturastat A -0.052 | vemurafenib 0.075 | [5] 0.058 | [6] -0.011 | givinostat -0.009 | barasertib 0.025

SNRPB2 (UniProt P08579)
Sequence of UniProt P08579 (P08579 whole entry, looked up): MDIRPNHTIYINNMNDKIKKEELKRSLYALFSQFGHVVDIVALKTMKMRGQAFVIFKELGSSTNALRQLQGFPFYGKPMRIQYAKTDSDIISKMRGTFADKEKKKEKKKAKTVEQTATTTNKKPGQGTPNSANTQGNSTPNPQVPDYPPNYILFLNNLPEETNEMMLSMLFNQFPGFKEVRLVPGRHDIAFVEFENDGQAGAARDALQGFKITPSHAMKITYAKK
inactive: [1] -0.016 | [2] 0.007 | [3] -0.026 | [4] -0.014 | Nexturastat A -0.015 | vemurafenib -0.036 | [5] -0.042 | [6] -0.048 | givinostat -0.051 | barasertib -0.056

SPECC1 (UniProt Q5M775)
inactive: [1] -0.028 | [2] -0.015 | [3] 0.094 | [4] -0.063 | Nexturastat A -0.08 | vemurafenib -0.094 | [5] -0.06 | [6] -0.102 | givinostat 0.035 | barasertib 0.062

THRAP3 (UniProt Q9Y2W1)
Sequence of UniProt Q9Y2W1 (Q9Y2W1 whole entry, looked up): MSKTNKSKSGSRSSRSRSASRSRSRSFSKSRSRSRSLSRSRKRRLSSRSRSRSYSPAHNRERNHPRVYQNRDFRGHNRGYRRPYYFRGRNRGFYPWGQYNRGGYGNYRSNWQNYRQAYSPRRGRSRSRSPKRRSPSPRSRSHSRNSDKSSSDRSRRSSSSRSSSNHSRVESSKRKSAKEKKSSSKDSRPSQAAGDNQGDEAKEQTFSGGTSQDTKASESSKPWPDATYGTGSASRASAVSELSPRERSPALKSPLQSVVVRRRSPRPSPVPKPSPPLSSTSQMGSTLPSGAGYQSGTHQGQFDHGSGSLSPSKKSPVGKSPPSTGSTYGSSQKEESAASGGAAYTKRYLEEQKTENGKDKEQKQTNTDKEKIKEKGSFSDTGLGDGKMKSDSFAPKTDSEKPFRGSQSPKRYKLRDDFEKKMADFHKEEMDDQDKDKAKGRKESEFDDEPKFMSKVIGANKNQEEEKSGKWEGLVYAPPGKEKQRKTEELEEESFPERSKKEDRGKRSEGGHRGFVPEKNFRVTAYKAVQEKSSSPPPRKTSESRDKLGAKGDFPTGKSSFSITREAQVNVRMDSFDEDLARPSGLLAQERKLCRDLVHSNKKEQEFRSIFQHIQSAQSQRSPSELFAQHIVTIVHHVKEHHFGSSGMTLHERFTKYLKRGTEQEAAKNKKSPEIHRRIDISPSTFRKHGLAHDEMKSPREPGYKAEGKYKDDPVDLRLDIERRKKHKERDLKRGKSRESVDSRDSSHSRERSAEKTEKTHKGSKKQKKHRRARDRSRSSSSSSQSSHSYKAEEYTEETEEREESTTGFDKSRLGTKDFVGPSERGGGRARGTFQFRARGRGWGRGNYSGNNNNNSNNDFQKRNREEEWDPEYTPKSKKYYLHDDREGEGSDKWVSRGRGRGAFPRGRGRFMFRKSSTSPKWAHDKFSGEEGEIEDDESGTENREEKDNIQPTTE
inactive: [1] -0.008 | [2] 0.004 | [3] -0.056 | [4] -0.035 | Nexturastat A 0.109 | vemurafenib 0.063 | [5] -0.01 | [6] 0.197 | givinostat 0.093 | barasertib -0.099

STOM (UniProt P27105)
inactive: [1] -0.035 | [2] 0.025 | [3] -0.041 | [4] -0.002 | Nexturastat A 0.007 | vemurafenib 0.01 | [5] -0.053 | [6] -0.092 | givinostat 0.005 | barasertib -0.017

TIAL1 isoform 2 (UniProt Q01085)
inactive: [1] -0.009 | [2] 0.015 | [3] -0.019 | [4] 0.08 | Nexturastat A 0.005 | vemurafenib 0.023 | [5] 0.002 | [6] -0.007 | givinostat -0.022 | barasertib -0.021

SPART (UniProt Q8N0X7)
inactive: [1] 0.007 | [2] -0.027 | [3] 0.055 | [4] -0.014 | Nexturastat A 0.005 | vemurafenib -0.046 | [5] 0.088 | [6] -0.025 | givinostat 0.001 | barasertib 0.037

SMG1 (UniProt Q96Q15)
inactive: [1] -0.068 | [2] -0.048 | [3] 0.031 | [4] 0.012 | Nexturastat A 0.045 | vemurafenib 0.029 | [5] 0.077 | [6] -0.096 | givinostat 0.05 | barasertib 0.075

TECR (UniProt Q9NZ01)
inactive: [1] -0.017 | [2] -0.034 | [3] 0.031 | [4] 0.069 | Nexturastat A -0.043 | vemurafenib 0.021 | [5] 0.113 | [6] -0.084 | givinostat 0.011 | barasertib 0.007

TK1 (UniProt P04183)
Sequence of UniProt P04183 (P04183 whole entry, looked up): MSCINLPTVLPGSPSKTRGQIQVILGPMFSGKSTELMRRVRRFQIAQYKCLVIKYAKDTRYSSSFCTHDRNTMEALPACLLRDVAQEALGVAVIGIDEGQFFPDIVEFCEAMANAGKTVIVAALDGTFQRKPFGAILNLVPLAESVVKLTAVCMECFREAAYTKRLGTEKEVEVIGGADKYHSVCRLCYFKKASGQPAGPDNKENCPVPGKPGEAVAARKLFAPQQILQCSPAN
inactive: [1] -0.035 | [2] 0.001 | [3] 0.01 | [4] -0.004 | Nexturastat A 0.014 | vemurafenib 0.003 | [5] -0.012 | [6] -0.095 | givinostat 0.011 | barasertib 0.011

SRSF10 (UniProt O75494)
inactive: [1] -0.046 | [2] 0.029 | [3] -0.076 | [4] -0.134 | Nexturastat A 0.227 | vemurafenib -0.027 | [5] -0.027 | [6] 0.083 | givinostat 0.017 | barasertib -0.045

STX17 (UniProt P56962)
Sequence of UniProt P56962 (P56962 whole entry, looked up): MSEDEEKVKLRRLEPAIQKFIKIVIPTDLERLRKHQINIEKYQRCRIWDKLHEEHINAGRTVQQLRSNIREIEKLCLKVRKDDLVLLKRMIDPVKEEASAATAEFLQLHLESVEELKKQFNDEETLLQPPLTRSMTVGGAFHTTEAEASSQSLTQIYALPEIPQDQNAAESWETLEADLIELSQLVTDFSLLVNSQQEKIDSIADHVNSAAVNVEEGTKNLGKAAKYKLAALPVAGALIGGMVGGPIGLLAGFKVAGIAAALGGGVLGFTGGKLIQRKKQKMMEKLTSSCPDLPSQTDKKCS
inactive: [1] -0.036 | [2] -0.064 | [3] -0.023 | [4] 0.039 | Nexturastat A 0.126 | vemurafenib 0.12 | [5] 0.12 | [6] -0.07 | givinostat 0.152 | barasertib 0.011
